# Records with an inconclusive call do not appear. The source made the active and inactive calls. Unless noted, calls come from the whole dose curve; as a rule, active = well fitted curve in either direction with a large enough effect (not every such curve was filed as active); inconclusive = small, poorly fitted or top-dose-only effect, or another doubt; inactive = flat fitted curve, though single readings scatter.
# Legend:
# [1] = AP1 Signaling Pathway (AID 357); conditions: ME-180 AP-1-bla reporter, EGF-induced, beta-lactamase ratio, 5 h; at 7.69 µM (top of the series) unless noted;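 note: ME-180 reporter cells stimulated with EGF at its EC50 level; % is set by controls: 0 for no effect and ±100 for the full control effect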
# In short: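 A ratiometric CCF4 readout (405 nm excitation; 460 and 530 nm emission) quantified AP-1-driven beta-lactamase in ME-180 cells after 5 h with compound and EC50 EGF; AC50 values were derived for activators and inhibitors.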
# [2] = biological target: Cytochrome P450 1A2 (Homo sapiens) (UniProt P05177); experiment: p450-cyp1a2 (AID 410; calls by dose curve; note: potency is the fitted concentration of half-maximal effect;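 for activity change, negative = inhibition: -100% = full effect of reference inhibitor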)
# Chain of Cytochrome P450 1A2 (Homo sapiens) (P05177 whole entry, looked up): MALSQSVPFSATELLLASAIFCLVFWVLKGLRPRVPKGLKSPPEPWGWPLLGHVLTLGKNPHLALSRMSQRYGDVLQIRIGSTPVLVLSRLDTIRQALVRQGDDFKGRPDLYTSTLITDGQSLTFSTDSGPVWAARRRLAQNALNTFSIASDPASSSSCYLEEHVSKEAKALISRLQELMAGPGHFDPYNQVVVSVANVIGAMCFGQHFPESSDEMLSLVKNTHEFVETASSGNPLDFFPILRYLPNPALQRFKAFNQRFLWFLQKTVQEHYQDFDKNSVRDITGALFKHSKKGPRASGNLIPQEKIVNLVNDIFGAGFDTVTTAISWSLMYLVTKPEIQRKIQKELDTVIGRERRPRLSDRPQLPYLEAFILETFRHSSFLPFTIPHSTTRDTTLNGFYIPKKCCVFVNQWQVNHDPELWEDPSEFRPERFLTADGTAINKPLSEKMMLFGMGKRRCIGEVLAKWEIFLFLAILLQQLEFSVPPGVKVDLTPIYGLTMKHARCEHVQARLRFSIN
# In short: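 20nM CYP1A2 with 100uM Luciferin-ME (at Km) in 100mM KPO4; compound preincubated 10 min, NADPH regeneration added, 60 min at room temperature. Luciferin quantified by luminescence after detection reagent; normalized to 57 uM furafylline.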
# [3] = NFAT Signaling Pathway (AID 444); conditions: Jurkat NFAT-bla M1, carbachol, beta-lactamase ratio, 5 h; at 7.69 µM (top of the series) unless noted;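 note: carbachol stimulus at about its EC50 of 1 µM final; % is set by controls: 0 for no effect and ±100 for the full control effect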
# In short: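 Jurkat cells carrying an NFAT-driven β-lactamase reporter and co-transfected muscarinic M1 receptor were treated with compound plus carbachol (1 uM final, an EC50 level) for 5 h at 37 °C. CCF4 loading followed for 1 h at RT; 460/530 nm ratio gave %activity.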
# [4] = Stat Signaling Pathway (AID 446); conditions: ME-180 SIE beta-lactamase reporter, IL-6 stimulated, 5 h; at 7.69 µM (top of the series) unless noted;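 note: ME-180 cervical cancer cells given 40 pM IL-6 alongside compound; SIE-controlled beta-lactamase reporter measured as 460/530 nm FRET emission ratio; % is set by controls: 0 for no effect and ±100 for the full control effect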
# In short: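 Reporter line: ME-180 cervical carcinoma, SIE-beta-lactamase. Treatment: compound with 40 pM IL-6, 5 hrs, 37 C, in low-serum OPTI-MEM with 10 mM HEPES pH 7.3. Detection: 460/530 nm fluorescence.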
# [5] = biological target: Glucocorticoid receptor (Homo sapiens) (UniProt P04150); experiment: GR-EFC Redistribution (AID 451; calls by dose curve; note: potency is the fitted concentration of half-maximal effect); conditions: CHO-K1 GR-EFC translocation, beta-gal luminescence, 2 h
# Chain of Glucocorticoid receptor (Homo sapiens) (P04150 whole entry, looked up, the tested form may be a part): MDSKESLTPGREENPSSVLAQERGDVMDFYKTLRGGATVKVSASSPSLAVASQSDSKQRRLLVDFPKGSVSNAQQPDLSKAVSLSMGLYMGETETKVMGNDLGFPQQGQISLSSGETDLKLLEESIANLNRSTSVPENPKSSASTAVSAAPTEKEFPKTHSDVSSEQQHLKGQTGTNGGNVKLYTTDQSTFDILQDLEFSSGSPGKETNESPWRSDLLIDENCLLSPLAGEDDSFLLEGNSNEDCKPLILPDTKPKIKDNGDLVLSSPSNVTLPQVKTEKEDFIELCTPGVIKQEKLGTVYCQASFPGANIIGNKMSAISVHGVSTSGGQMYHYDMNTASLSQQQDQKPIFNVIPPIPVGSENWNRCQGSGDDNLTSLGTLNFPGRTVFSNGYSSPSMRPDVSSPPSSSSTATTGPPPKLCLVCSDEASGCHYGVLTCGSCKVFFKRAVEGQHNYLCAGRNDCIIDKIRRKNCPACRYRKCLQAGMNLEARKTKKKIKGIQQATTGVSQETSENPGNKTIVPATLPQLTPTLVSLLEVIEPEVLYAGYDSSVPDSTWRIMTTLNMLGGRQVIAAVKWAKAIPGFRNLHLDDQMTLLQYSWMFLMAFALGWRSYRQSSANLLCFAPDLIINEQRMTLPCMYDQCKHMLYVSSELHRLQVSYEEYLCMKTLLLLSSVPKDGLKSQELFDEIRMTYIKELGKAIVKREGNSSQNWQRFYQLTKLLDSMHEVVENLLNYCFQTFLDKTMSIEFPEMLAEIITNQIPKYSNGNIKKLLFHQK
# In short: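 CHO-K1 cells stably expressing nuclear-localized β-gal enzyme acceptor and GR fused C-terminally to the enzyme donor fragment; ligand-driven nuclear translocation restores β-gal by complementation. Compounds titrated up to 46 uM final, 2 h at 37 °C; luminescence read.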
# [6] = biological target: Mitogen-activated protein kinase 10 (Mus musculus) (UniProt Q61831); experiment: JNK3 AlphaScreen Assay (AID 530);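 note: kinase came from lysate of stimulated human HepG2 cells; signal reports phosphorylation of biotinylated GST-cJun 1-79 at Ser73 with 10 µM ATP; % is set by controls: 0 for no effect and ±100 for the full control effect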
# In short: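 Inhibitors reduce antibody binding to phosphorylated biotin-cJun, lowering AlphaScreen luminescence. Lysates from HepG2 cells pre-activated by IL-1beta plus TNF-alpha supplied JNK3; compounds were titrated.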
# [7] = biological target: Cytochrome P450 3A4 (Homo sapiens) (UniProt P08684); experiment: qHTS Assay for Activators of Cytochrome P450 3A4 (AID 885; active = well fitted curve in the direction sought with a large enough effect; an effect the other way counts as inactive or inconclusive; note: nearly all actives have a fitted effect of over 65% in size; note: potency is the fitted concentration of half-maximal effect)
# Chain of Cytochrome P450 3A4 (Homo sapiens) (P08684 whole entry, looked up): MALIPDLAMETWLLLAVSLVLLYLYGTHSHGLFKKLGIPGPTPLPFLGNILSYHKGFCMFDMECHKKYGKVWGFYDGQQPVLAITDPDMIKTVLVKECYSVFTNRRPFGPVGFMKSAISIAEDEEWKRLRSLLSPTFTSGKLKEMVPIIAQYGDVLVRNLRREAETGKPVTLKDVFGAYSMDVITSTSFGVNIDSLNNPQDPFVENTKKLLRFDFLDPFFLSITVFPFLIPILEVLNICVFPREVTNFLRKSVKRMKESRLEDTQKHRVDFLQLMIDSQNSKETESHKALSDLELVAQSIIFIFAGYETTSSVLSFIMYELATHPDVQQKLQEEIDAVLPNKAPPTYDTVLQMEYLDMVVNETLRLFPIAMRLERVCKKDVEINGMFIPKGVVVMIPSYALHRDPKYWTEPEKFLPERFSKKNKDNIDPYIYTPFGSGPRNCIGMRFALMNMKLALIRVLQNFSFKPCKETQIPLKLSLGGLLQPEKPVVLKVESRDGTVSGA
# In short: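 Signal was normalized against complete inhibition by 57 uM ketoconazole. The reaction used 20nM CYP3A4 with 25uM Luciferin-PPXE, 10-min compound preincubation and a 60-min NADPH-supported step at RT.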
# [8] = qHTS Assay for Lipid Storage Modulators (AID 1519; calls by dose curve); conditions: Drosophila S3 cells, BODIPY lipid droplet/cell ratio, laser cytometry, cells loaded with oleic acid; for activity change, negative = inhibition: at 57.5 µM (top of the series)
# In short: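 Cells seeded at 5,000 per well were treated with compounds over a concentration series and loaded with oleic acid (400 uM, as added). Lipid droplet fluorescence (488 nm excitation, 500-530 nm channel) was read by laser-scanning cytometry and normalized to 20 uM Triacsin C.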
# [9] = Primary qHTS for small molecule stabilizers of the endoplasmic reticulum resident proteome: Secreted ER Calcium Modulated Protein (SERCaMP) assay (AID 1508630; active = well fitted curve in the direction sought with a large enough effect; an effect the other way counts as inactive or inconclusive; note: % is set by controls: 0 for no effect and ±100 for the full control effect)
# In short: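 GLuc-SERCaMP-expressing SH-SY5Y cells, pretreated 16 h with compound, are challenged with thapsigargin to empty ER calcium stores; after 4 h, coelenterazine is added directly to the medium and luminescence is imaged.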
# [10] = biological target: Lysosomal acid glucosylceramidase (Homo sapiens) (UniProt P04062); experiment: Glucocerebrosidase-p2 (AID 348; in the data active = potency below about 10 µM; note: potency is the fitted concentration of half-maximal effect); conditions: purified GBA, blue fluorogenic substrate, 40 min
# Chain of Lysosomal acid glucosylceramidase (Homo sapiens) (P04062 whole entry, looked up): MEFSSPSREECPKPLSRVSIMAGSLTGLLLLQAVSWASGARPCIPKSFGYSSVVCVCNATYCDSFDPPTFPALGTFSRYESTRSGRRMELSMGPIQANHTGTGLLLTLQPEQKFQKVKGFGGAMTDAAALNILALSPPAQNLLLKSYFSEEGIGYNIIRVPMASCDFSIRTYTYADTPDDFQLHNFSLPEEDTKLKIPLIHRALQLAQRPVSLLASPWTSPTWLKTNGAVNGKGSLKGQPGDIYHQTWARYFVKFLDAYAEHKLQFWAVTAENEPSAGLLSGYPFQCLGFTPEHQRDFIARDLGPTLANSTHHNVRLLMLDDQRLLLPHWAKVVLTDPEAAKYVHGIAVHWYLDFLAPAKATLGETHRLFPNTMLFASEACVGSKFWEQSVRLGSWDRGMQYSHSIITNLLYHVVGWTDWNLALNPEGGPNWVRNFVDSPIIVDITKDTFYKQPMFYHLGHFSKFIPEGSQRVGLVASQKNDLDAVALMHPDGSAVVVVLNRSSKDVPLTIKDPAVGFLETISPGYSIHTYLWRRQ
# In short: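 Compounds titrated from 0.6 nM upwards against 0.2 nM enzyme in pH 5.9 citric acid/KH2PO4, taurocholate, tween-20; blue fluorogenic substrate 80 uM, 40 min room temperature, stopped and read Ex 365/Em 440 for AC50.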
# [11] = biological target: Glucocorticoid receptor (Homo sapiens) (UniProt P04150); experiment: GR-GFP Redistribution (AID 450;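 active = compounds whose dose series gives a full or clear partial fitted curve of increased nuclear translocation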; note: potency is the fitted concentration of half-maximal effect); conditions: U2OS GR-GFP nuclear translocation, laser cytometry, 2 h
# [12] = biological target: 3',5'-cyclic-AMP phosphodiesterase 4B (Homo sapiens) (UniProt Q07343); experiment: qHTS Assay for Inhibitors of PDE-IV (AID 607; active = well fitted activation curve with a large enough effect in the main read-out, with a control signal flat, not every such curve was filed as active; note: % of control where 0% means no effect)
# Chain of 3',5'-cyclic-AMP phosphodiesterase 4B (Homo sapiens) (Q07343 whole entry, looked up): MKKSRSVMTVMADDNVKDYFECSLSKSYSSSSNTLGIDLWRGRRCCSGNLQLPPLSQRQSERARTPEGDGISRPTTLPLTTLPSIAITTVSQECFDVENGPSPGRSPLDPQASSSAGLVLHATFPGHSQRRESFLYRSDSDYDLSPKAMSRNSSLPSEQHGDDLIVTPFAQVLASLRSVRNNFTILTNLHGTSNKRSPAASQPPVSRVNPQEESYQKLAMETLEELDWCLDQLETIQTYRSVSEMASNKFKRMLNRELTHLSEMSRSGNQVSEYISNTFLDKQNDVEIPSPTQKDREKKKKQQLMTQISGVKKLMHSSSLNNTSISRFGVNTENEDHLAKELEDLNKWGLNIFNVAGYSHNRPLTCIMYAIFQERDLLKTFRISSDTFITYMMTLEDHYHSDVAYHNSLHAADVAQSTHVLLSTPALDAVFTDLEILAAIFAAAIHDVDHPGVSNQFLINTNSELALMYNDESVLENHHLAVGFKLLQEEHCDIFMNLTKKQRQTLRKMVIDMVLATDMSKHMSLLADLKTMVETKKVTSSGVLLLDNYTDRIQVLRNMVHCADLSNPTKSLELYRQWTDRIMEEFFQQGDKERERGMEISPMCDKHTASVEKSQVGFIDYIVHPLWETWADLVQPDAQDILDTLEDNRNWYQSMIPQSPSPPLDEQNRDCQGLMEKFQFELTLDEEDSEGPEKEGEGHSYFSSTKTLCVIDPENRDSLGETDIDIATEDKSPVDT
# In short: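 Cell-based read-out of cAMP via a modified cyclic nucleotide-gated channel and membrane potential dye (535/590 nm) in HEK293 cells expressing PDE4 endogenously. Compounds tested up to 22.9 uM final; 100 uM RO 20-1724 reference.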
# [13] = Confirmation and Secondary Assay for Modulators of Hemoglobin Beta Chain Splicing at IVS2 654 locus (AID 910; active = well fitted curve in the direction sought with a large enough effect; an effect the other way counts as inactive or inconclusive;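 note: per-well total GFP intensity by laser scanning cytometry after 2-day treatment; % of control where 0% means no effect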)
# In short: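 HeLa cells stably carrying EGFP interrupted by mutant beta-globin IVS2-654 intron (CMV-driven) were treated with compound for 2 days at 37C; corrected splicing was scored as total peak GFP intensity per well (488 nm excitation, 500-520 nm emission).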
# [14] = Confirmation and Secondary Assay for Modulators of Hemoglobin Beta Chain Splicing at IVS2 705 locus (AID 930; active = well fitted curve in the direction sought with a large enough effect; an effect the other way counts as inactive or inconclusive;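 note: HeLa cells stably expressing the EGFP-705 splicing reporter; GFP fluorescence per well restored by corrected splicing of the IVS2-705 intron in EGFP; % of control where 0% means no effect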)
# In short: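 Splice-correction reporter: EGFP cDNA split by beta-globin intron 2 bearing the 705 mutation, stably in HeLa. Compound incubation 2 days, 37C; fluorescent objects 5-250 µm summed per well.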
# [15] = biological target: Ubiquitin carboxyl-terminal hydrolase 1 (Homo sapiens) (UniProt O94782); experiment: Inhibitors of USP1/UAF1: Pilot qHTS (AID 504865; active = well fitted curve in the direction sought with a large enough effect; an effect the other way counts as inactive or inconclusive;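 note: rhodamine fluorescence freed from ubiquitin-rhodamine substrate followed over time; top concentration of the series differs between compounds; % is set by controls: 0 for no effect and ±100 for the full control effect; nearly all actives have a fitted effect of over 35% in size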)
# Chain of Ubiquitin carboxyl-terminal hydrolase 1 (Homo sapiens) (O94782 whole entry, looked up): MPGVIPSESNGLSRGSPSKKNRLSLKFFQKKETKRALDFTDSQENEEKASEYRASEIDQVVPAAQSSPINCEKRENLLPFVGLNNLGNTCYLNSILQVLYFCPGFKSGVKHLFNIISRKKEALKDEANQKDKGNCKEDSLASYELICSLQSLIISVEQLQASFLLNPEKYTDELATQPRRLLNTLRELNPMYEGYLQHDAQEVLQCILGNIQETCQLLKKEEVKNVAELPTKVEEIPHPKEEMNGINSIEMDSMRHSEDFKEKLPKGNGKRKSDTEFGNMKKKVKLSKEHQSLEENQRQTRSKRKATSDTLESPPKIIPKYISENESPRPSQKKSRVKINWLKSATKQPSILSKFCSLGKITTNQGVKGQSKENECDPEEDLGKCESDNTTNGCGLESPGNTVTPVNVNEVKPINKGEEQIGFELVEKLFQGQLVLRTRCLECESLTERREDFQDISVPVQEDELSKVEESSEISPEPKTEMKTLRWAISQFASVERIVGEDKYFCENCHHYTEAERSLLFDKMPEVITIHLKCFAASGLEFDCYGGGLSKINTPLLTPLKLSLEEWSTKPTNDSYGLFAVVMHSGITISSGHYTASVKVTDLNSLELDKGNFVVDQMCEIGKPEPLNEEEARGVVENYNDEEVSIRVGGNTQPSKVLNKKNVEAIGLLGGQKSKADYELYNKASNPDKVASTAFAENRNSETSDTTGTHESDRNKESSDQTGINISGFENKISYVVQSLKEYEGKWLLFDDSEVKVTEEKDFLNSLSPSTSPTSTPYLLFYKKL
# In short: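 USP1/UAF1 complex (1nM) preincubated with compound 15 min at room temperature, then Ub-Rho substrate (150nM final) added. Fluorescence read kinetically at 480/540 nm, 6 reads every 60 seconds. Buffer: 50mM HEPES pH 7.8, 0.5mM EDTA, 0.1 mg/ml BSA, 1mM TCEP, 0.01% Tween-20.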
# [16] = measured here: cell count channel max response
# [17] = measured here: lipid channel max response
Structure (SMILES),"activity change, negative = inhibition [1]",Potency [2],"activity change, negative = inhibition [3]","activity, negative = inhibition [4]",Potency [5],Potency [6],Potency [7],"activity change, negative = inhibition [8]","max response [8, 16] [%]","max response [8, 17] [%]",outcome [9],Potency [10],Potency [11],Potency [12],Potency [13],outcome [14],Potency [15]
CC(=O)N1CCC[C@@]2(CCN(Cc3nccs3)C2)C1,1.66% (inactive),inactive,8.54% (inactive),4.24% (inactive),> 46 µM (inactive),inactive,inactive,6.81% (inactive),16.2,26.9,inactive,–,–,–,–,–,–
N#CCCn1c(=O)c(-c2cccs2)nc2cnc(N3CCNCC3)nc21,–,–,–,–,> 46 µM (inactive),inactive,–,-0.055% (inactive),5.4,9.49,inactive,> 11.4 µM (inactive),> 9.22 µM (inactive),inactive,–,–,–
O=C(c1csnn1)N1CCC2(CCN(Cc3ccccc3)CC2)CC1,13.9% (inactive),inactive,–,-0.255% (inactive),> 46 µM (inactive),inactive,–,-4.6% (inactive),4.52,1.17,inactive,–,–,inactive,–,–,–
O=C(c1csnn1)N1CCC2(CC1)CCN(c1ccncc1)CC2,0.494% (inactive),inactive,–,0.543% (inactive),> 46 µM (inactive),inactive,inactive,1.35% (inactive),6.68,10,inactive,–,–,inactive,–,–,–
O=C(c1ccncc1)N1CCC2(CCN(Cc3nccs3)CC2)CC1,6.32% (inactive),inactive,–,4.96% (inactive),> 46 µM (inactive),–,–,-1.51% (inactive),5.19,5.04,inactive,–,–,inactive,–,–,–
O=C(c1cc(C(F)(F)F)cc(C(F)(F)F)c1)N1CCC2(CC1)CN(c1ccncc1)C2,13% (inactive),inactive,–,3.13% (inactive),> 46 µM (inactive),–,–,2.27% (inactive),-2.54,0.518,inactive,–,–,–,–,–,–
O=c1c(-c2ccc(F)cc2)nc2cnc(N3CCOCC3)nc2n1-c1ccccc1,–,–,–,–,> 46 µM (inactive),inactive,–,-4.64% (inactive),7.89,5.39,inactive,> 11.4 µM (inactive),> 9.22 µM (inactive),–,–,–,–
Cc1nc2cnc(N3CCNCC3)nc2n(CCC#N)c1=O,-1.38% (inactive),–,-8.3% (inactive),-12.7% (inactive),> 46 µM (inactive),inactive,–,4.65% (inactive),11.9,19.3,inactive,–,> 9.22 µM (inactive),inactive,–,–,–
Cc1noc(C)c1-c1nc(N2CCOCC2)c2ccccc2n1,-9.5% (inactive),0.316 µM (active),16.1% (inactive),19.8% (inactive),> 46 µM (inactive),inactive,inactive,2.85% (inactive),6.88,9.54,inactive,–,> 46 µM (inactive),inactive,inactive,–,–
COc1ccc2[nH]cc(CCNc3ccnc(-c4cccc(NS(C)(=O)=O)c4)n3)c2c1,-8.22% (inactive),1.58 µM (active),–,-27.4% (inactive),> 46 µM (inactive),inactive,inactive,8.87% (inactive),-1.88,5.22,inactive,–,> 46 µM (inactive),inactive,inactive,inactive,inactive
O=C(Nc1cccc(F)c1)N1CC2(CCN(C(=O)c3cnccn3)CC2)C1,-4.36% (inactive),inactive,20.8% (inactive),-2.15% (inactive),> 46 µM (inactive),inactive,–,6.82% (inactive),10.6,20.5,inactive,–,–,inactive,–,–,–
FC(F)(F)c1ccccc1-c1cncnc1Nc1ccccc1,-9.67% (inactive),25.1 µM (active),9.21% (inactive),–,> 46 µM (inactive),inactive,inactive,4.42% (inactive),10.3,16.8,inactive,–,> 46 µM (inactive),–,inactive,inactive,inactive
O=C(c1ccco1)N1CCC2(CC1)CCN(C(c1ccccc1)c1ccccc1)CC2,0.867% (inactive),inactive,–,-7.63% (inactive),> 46 µM (inactive),inactive,12.6 µM (active),3.39% (inactive),7.88,15,inactive,–,–,inactive,–,–,–
CNc1nc(-c2ccccc2C(F)(F)F)nc2ccccc12,-1.48% (inactive),0.251 µM (active),5.59% (inactive),3.95% (inactive),> 46 µM (inactive),inactive,–,5.47% (inactive),10,19.8,inactive,–,> 46 µM (inactive),inactive,inactive,inactive,–
CC(=O)NCCNc1nc(-c2ccc(N(C)C)cc2)nc2ccccc12,7.41% (inactive),3.16 µM (active),-28.2% (inactive),–,> 46 µM (inactive),inactive,inactive,9.02% (inactive),13,24.4,inactive,–,> 46 µM (inactive),inactive,–,inactive,inactive
COc1ccccc1CN1CCCC2(CCN(C(=O)c3cc(C(F)(F)F)cc(C(F)(F)F)c3)CC2)C1,–,–,–,–,> 46 µM (inactive),inactive,–,3.12% (inactive),-3.38,1.79,inactive,> 11.4 µM (inactive),–,inactive,–,–,–

# Source: PubChem BioAssay (NCATS)
